Data on eight compounds can be found in ChEMBL document CHEMBL3988442, “University of Dundee, Small-Polar-MMV Screening Library” (2021).

For some of these results: Entries with a potency or affinity are not part of this list.

What all share (parameters): scale not given: direction of the effect not stated beside the values
The target in assay [1] is Protein translocase subunit SecA (Escherichia coli (strain K12)) (UniProt P10408). In words: Assay to Identify E. coli SecA ATPase Inhibitors. Type of assay: functional. The settings on record: 30 µM.
Protein translocase subunit SecA (Escherichia coli (strain K12)), sequence (P10408 whole entry): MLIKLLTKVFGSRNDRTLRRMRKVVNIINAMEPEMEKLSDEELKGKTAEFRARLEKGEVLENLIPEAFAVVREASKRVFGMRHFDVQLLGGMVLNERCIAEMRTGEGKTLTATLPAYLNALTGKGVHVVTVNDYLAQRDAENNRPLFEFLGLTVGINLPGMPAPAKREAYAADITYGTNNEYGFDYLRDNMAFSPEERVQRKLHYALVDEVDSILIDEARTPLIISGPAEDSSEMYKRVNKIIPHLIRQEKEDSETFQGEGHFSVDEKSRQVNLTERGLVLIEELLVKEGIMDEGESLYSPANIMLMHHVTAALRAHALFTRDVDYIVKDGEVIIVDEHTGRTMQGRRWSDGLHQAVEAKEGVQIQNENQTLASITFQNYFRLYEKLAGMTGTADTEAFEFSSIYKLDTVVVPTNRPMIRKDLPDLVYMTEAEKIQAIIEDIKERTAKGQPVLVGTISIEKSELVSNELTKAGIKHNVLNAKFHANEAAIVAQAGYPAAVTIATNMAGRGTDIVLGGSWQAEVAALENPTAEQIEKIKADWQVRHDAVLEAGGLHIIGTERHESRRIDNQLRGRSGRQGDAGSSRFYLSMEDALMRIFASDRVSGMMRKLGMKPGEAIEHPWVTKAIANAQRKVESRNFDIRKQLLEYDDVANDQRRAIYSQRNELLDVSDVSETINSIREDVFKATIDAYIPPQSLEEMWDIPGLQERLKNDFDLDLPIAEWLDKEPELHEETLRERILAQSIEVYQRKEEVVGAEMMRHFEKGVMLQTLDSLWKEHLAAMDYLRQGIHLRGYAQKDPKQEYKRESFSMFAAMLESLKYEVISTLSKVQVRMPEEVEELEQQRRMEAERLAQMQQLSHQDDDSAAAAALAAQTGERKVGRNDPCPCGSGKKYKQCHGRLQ
For assay [2], the target named is T1, Ubiquitin-activating enzyme e1, putative (Leishmania donovani (strain BPK282A1)) (UniProt E9BSI1).
T1 sequence (whole entry): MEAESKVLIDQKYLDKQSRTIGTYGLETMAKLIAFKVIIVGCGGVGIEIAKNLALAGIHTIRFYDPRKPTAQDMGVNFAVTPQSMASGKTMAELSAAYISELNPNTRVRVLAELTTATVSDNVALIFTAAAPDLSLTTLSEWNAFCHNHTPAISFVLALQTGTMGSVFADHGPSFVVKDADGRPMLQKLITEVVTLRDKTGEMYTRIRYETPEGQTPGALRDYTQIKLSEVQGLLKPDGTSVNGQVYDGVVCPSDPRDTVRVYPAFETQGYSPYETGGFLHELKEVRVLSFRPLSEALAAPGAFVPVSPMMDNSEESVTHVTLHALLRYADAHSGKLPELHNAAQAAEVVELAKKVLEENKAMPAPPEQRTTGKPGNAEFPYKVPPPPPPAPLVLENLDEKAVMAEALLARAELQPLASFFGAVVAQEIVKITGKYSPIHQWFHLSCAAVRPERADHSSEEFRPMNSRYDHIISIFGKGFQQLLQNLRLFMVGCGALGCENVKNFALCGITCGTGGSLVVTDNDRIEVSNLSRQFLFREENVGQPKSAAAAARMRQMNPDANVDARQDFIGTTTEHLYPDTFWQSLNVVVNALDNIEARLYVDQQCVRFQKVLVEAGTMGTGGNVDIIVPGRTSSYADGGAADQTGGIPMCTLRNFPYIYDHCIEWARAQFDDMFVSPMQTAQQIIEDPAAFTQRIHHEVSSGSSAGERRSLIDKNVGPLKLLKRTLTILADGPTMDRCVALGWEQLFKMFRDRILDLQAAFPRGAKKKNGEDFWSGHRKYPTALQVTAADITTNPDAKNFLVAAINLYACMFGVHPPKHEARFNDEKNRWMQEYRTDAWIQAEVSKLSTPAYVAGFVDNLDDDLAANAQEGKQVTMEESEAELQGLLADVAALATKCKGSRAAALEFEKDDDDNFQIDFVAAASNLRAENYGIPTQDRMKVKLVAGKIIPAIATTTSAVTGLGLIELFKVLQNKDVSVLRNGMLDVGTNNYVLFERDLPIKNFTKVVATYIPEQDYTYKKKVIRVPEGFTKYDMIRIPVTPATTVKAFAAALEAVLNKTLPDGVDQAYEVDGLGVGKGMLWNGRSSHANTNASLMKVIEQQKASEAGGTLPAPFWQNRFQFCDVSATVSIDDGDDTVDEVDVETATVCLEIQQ
Kind of assay: Leishmania donovani Ubiquitin Activating Enzyme (LdE1). Format: functional. The settings on record: 30 µM.

Assay [3] has as its target AMP-activated protein kinase, AMPK (Homo sapiens) (UniProt P54646+O43741+P54619+Q9UGJ0+Q9Y478+Q13131+Q9UGI9). In words: AMP-dependent Kinase enzyme assay. An in vitro enzyme assay that detects ADP turnover that is directly proportional to AMPK activity. This uses naive AMPK that is activated during the assay with MK-8722. Format: functional. The conditions noted are these: 30 µM.

The target in assay [4] is Sialic acid-binding Ig-like lectin 9 (Homo sapiens) (UniProt Q9Y336). Kind of assay: Hs-Siglec9 ALPHAscreen SOP 20170721. The conditions noted are these: 10 µM. A general note: Bead proximity is the source of the signal in Alpha formats.
Sialic acid-binding Ig-like lectin 9 (Homo sapiens), sequence (Q9Y336 whole entry): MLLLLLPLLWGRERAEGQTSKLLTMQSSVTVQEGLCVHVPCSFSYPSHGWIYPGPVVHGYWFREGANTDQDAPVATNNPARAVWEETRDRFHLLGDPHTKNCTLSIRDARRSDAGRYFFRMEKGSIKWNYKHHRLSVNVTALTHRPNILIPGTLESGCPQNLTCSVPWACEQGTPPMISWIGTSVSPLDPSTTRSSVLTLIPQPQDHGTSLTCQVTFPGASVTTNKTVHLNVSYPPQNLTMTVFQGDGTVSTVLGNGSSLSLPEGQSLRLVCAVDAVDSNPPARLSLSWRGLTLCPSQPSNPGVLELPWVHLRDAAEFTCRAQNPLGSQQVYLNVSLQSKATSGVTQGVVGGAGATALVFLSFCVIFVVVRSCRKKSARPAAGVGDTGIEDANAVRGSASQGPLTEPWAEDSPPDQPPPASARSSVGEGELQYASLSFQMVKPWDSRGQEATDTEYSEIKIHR
In a further assay the test system is Trypanosoma cruzi. In words: Trypanosoma cruzi phosphomannomutase and mannose-1-phosphate guanylyltransferase assay. Format: functional. The settings on record: 10 µM.
In assay [5] the target is T2, Arginase-2, mitochondrial (Homo sapiens) (UniProt P78540).
T2 sequence (whole entry): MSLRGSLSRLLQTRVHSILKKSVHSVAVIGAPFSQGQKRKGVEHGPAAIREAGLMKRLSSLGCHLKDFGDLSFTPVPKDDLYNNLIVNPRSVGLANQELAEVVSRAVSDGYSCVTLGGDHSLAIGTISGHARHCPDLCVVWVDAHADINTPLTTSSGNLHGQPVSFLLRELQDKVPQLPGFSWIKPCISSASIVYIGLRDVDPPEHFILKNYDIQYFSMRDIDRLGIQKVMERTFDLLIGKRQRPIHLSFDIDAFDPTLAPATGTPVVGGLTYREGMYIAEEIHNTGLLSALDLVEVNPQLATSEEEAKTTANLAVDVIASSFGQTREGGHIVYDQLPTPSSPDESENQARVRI
Kind of assay: in vitro enzyme assay to detect the production of urea directly proportional to the activity of Arginase II. Further: in the data most compounds retested in dose-response had high values. Format: functional. The conditions noted are these: 33.3 µM.

Assay [6] addresses T3, Proteasome subunit beta (Trypanosoma cruzi) (UniProt O96673).
T3 sequence (whole entry): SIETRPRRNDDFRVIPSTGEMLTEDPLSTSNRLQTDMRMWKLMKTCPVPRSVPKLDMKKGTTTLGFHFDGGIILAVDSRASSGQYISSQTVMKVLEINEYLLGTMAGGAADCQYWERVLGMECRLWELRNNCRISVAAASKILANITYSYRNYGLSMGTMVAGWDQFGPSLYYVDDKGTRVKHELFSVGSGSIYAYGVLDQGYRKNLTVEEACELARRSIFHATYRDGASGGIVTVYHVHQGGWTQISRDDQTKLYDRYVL
Kind of assay: Trypanosoma cruzi proteasome chymotrypsin-like activity (TcProtChymo) assay. Further: in the data most compounds retested in dose-response had high values. Type of assay: functional. The conditions noted are these: 9.37 µM.

For a further assay, the species on record is Homo sapiens. In words: To identify inhibition of the IFN signalling (Jak-Stat) pathway via expression of an eGFP reporter gene under the control of an IFN-stimulated response element (ISRE) containing MxA promoter. Format: functional. The settings on record: 30 µM. A general note: A reporter such as luciferase makes a cellular process visible.
Assay [7] deals with T4, Tyrosyl-tRNA synthetase, putative (Trypanosoma cruzi (strain CL Brener)) (UniProt Q4DSP6).
T4 sequence (whole entry): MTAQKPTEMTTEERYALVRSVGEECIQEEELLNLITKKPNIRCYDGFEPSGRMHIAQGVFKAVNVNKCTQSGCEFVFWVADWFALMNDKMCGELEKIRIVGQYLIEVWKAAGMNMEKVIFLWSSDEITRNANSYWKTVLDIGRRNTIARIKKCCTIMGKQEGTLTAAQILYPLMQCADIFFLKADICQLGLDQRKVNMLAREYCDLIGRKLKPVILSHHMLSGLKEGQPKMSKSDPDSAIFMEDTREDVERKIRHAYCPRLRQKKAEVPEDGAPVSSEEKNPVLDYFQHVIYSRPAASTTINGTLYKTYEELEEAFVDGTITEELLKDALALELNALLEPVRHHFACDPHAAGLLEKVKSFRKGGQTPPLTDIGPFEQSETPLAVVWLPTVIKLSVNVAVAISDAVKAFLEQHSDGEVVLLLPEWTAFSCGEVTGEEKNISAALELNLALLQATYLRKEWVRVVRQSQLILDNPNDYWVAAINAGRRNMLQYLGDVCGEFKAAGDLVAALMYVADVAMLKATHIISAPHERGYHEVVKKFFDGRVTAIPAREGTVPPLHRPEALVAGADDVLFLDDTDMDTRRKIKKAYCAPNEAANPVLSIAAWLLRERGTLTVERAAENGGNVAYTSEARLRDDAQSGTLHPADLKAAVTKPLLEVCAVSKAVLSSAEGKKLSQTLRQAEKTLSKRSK
Kind of assay: Trypanosoma cruzi tyrosyl tRNA synthetase (TcYRS) _High Tyrosine SOP. Further: in the data most compounds retested in dose-response had high values. Type of assay: functional. The settings on record: 30 µM.

Assay [8] has as its target T4, Tyrosyl-tRNA synthetase, putative (Trypanosoma cruzi (strain CL Brener)). In words: Trypanosoma cruzi tyrosyl tRNA synthetase (TcYRS) SOP. Type of assay: functional. The settings on record: 30 µM.
Assay [9] has as its target Chromo domain-containing protein 1 (Saccharomyces cerevisiae (strain ATCC 204508 / S288c) (Baker's yeast)) (UniProt P32657). Kind of assay: ScCHD-1 Enzyme Inhibition Assay. Further: in the data most compounds retested in dose-response had high values. Format: functional. The conditions noted are these: 30 µM.

Chromo domain-containing protein 1 (Saccharomyces cerevisiae (strain ATCC 204508 / S288c) (Baker's yeast)), sequence (P32657 whole entry, the tested form may be a part): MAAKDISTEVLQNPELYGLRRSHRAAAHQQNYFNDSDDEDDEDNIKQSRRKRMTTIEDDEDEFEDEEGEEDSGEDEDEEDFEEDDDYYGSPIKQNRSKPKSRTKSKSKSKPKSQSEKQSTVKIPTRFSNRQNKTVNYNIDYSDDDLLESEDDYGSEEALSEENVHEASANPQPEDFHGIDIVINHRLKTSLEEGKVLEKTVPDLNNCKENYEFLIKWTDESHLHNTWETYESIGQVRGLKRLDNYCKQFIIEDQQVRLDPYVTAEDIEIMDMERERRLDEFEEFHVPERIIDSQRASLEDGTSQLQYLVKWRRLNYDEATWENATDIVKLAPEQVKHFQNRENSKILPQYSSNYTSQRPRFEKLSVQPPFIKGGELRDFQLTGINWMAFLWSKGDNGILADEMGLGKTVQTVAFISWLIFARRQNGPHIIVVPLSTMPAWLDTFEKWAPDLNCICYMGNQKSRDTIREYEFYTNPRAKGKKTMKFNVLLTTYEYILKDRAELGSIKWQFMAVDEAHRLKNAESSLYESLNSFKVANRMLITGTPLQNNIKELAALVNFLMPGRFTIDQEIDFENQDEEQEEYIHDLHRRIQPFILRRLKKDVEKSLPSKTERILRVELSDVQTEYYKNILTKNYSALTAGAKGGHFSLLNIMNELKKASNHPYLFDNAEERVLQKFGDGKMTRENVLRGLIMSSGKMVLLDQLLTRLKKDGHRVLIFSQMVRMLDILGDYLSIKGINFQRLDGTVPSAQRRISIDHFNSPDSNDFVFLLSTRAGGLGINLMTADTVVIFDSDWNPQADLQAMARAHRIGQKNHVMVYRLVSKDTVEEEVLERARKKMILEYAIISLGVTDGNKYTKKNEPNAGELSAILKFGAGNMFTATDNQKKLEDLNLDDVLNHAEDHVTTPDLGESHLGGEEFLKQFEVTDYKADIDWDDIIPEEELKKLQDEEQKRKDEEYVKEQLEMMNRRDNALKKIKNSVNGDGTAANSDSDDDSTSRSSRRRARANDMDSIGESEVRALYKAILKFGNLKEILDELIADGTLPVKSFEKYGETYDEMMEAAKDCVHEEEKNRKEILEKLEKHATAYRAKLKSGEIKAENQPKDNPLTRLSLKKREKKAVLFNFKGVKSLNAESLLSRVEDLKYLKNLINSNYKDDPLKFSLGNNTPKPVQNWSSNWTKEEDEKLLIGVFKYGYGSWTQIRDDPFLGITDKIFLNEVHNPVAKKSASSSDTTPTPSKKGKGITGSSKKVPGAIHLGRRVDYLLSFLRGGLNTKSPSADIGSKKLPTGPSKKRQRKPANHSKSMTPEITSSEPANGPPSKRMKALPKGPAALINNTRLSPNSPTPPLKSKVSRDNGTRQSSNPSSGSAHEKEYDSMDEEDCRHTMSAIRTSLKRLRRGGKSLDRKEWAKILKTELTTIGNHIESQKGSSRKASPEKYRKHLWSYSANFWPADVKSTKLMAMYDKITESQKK

Take `COc1ccc(CN2CCC3(CC2)CCN(c2ncccn2)CC3)cc1`: the Percent Effect was -2.42% in assay [1]; 2.7% in assay [2]; 0.552% in assay [3]; 4.9% in assay [4]; 5.57% in the assay with Trypanosoma cruzi; 8.6% in assay [5]. Further, the Percent Effect was 1.29% in [6]; -26.6% in the assay filed under Homo sapiens; 0% in assay [7]; 5.13% in assay [8]; 6.6% in assay [9].
Regarding `Cc1ccc(-n2nnc(CC(=O)N3CCOCC3)c2C)cc1`, the Percent Effect in [1] was -3.24%; in assay [2], 18.2%; in assay [3] it was -1.18%; in [4], 11.4%; with Trypanosoma cruzi, 5.61%; in [5] it was -12.4%. For the same compound, the Percent Effect was 13% in assay [6]; 6.11% in the assay listed under Homo sapiens; 6.45% in [7]; 18.5% in [8]; -6.8% in assay [9].
With `Cc1nn(C)c(C)c1C1CCCN1C(=O)c1ccc(NC2CC2)nc1` (stereo not drawn), the Percent Effect in assay [1] is -1.33%; in [2] it was 16.2%; in [3], -3.14%; in assay [4] it was 10.9%; in the assay on Trypanosoma cruzi, 0.464%; in assay [5], -4.25%. Also, the Percent Effect was 5.92% in assay [6]; 22.6% in the assay listed under Homo sapiens; 7.92% in [7]; 18.3% in assay [8]; -2.71% in assay [9].
For the compound `CC(NC(=O)NCC1(O)CCC1)c1ccc(OCC2CC2)c(F)c1` (stereo not drawn), the Percent Effect in assay [1] is -6.25%; in assay [2] it was 10.5%; in assay [3], 0.839%; in assay [4], 9.9%; with Trypanosoma cruzi, 1.85%; in assay [5], -24.9%. In addition, the Percent Effect in assay [6] was 10.3%; in the assay listed under Homo sapiens, 14%; in assay [7], 3.19%; in [8], 7.79%; in assay [9] it was -3.31%.
In the case of `Cn1cc(C[C@H]2[C@H](O)CCN2CC2CC2)cn1`, the Percent Effect in assay [1] is -2.02%; in [2] it was -2.7%; in assay [3], 6.23%; in assay [4], 1.34%; in the assay on Trypanosoma cruzi, 1.27%; in assay [5] it was -32.8%. In addition, the Percent Effect in [6] came to 11.2%; in the assay filed under Homo sapiens it was 1.21%; in [7], 5.41%; in assay [8] it was 5.13%; in assay [9], 0.853%.
With `CCN(CCn1cccn1)Cc1nc(-c2cccs2)oc1C`, the Percent Effect was -3.57% in [1]; -1.39% in [2]; 40.3% in assay [3]; -4.42% in [4]; 0.486% with Trypanosoma cruzi; 0.442% in assay [5]. The Percent Effect was 2.63% in [6]; 0.654% in the assay listed under Homo sapiens; 4.21% in assay [7]; 2.56% in assay [8]; 0.676% in assay [9].
In the case of `CC(C)NC(=O)[C@@H]1CCO[C@@H]2CCN(c3ncccn3)C[C@H]21`, the Percent Effect was -6.07% in assay [1]; 16% in assay [2]; -1.13% in [3]; 0.524% in assay [4]; 0.579% in the assay with Trypanosoma cruzi; -45% in assay [5]. Besides, the Percent Effect in [6] was 4.1%; in the assay listed under Homo sapiens it was -11%; in assay [7] it was 8.33%; in assay [8] it was 10%; in assay [9], -7.2%.
For the compound `O=C(CO[C@@H]1CC[C@H]2[C@H]1OCCN2CC1CCOCC1)N1CCCC1`, the Percent Effect in [1] was -4.19%; in assay [2], 0%; in assay [3] it was 2.42%; in [4], -1.24%; in the assay on Trypanosoma cruzi, -3.12%; in assay [5], 2.08%. The Percent Effect in [6] came to 11.1%; in the assay listed under Homo sapiens, 2.51%; in assay [7], 8.91%; in [8] it was 8.54%; in [9] it was 1.37%.
